According to PubChem BioAssay AID624071 (Southern Research Specialized Biocontainment Screening …, 2012):
Unmarked numbers belong to inactive results. How the calls were made is not given here.

assay: Dengue virus CPE inhibition, flavivirus guanylyltransferase probe project, cell-based, secondary screen (AID 624071); conditions: Dengue virus CPE inhibition assay, cell viability; series mostly up to 100 µM; CPE inhibition: at the top concentration

| Structure (SMILES) | CPE inhibition |
| --- | --- |
| Cc1ccc(S(=O)(=O)Nc2cc(Sc3nc(C)cc(C)n3)c(O)c3ccccc23)cc1 | 0% |
| O=C(O)CSc1cc(NS(=O)(=O)c2ccc(Br)cc2)c2ccccc2c1O | 0% |
| Cc1ccc(S(=O)(=O)Nc2cc(SCC(=O)O)c(O)c3ccccc23)cc1 | 0% |
| Cc1cc(C)c(S(=O)(=O)Nc2cc(SCC(=O)O)c(O)c3ccccc23)c(C)c1 | 0% |
| O=C(O)CSc1cc(NS(=O)(=O)c2cccc3cccnc23)c2ccccc2c1O | 0% |
| O=C(O)CSc1cc(NS(=O)(=O)c2cccc([N+](=O)[O-])c2)c2ccccc2c1O | 0% |
| Cc1cc(F)ccc1S(=O)(=O)Nc1cc(SCC(=O)O)c(O)c2ccccc12 | 0% |
| O=S(=O)(Nc1cc(Sc2ccccc2)c(O)c2ccccc12)c1ccc(F)cc1 | 0% |
| Cn1c(=O)c2[nH]c(-c3ccccc3)c(O)c2n(C)c1=O | 0% |
| O=[N+]([O-])c1cccc(S(=O)(=O)Nc2cc(SCc3ccccc3)c(O)c3ccccc23)c1 | 0% |
| O=S(=O)(Nc1cc(SCc2ccccc2)c(O)c2ccccc12)c1ccc(Cl)cc1 | 0% |
| O=C(O)CSc1cc(NS(=O)(=O)c2ccc(Cl)cc2)c2ccccc2c1O | 0% |
| Cn1c(=O)c2[nH]c(-c3ccc(Cl)cc3)c(O)c2n(C)c1=O | 0% |
| COc1ccc(OC)c(S(=O)(=O)Nc2cc(SCC(=O)O)c(O)c3ccccc23)c1 | 0% |
| O=S(=O)(Nc1cc(Cl)c(O)c2ccccc12)c1ccc(F)cc1 | 0% |
| O=[N+]([O-])c1cccc(S(=O)(=O)Nc2cc(Sc3nc4ccccc4s3)c(O)c3ccccc23)c1 | 0% |
| O=C(O)CSc1cc(NS(=O)(=O)c2ccc(F)cc2)c2ccccc2c1O | 0% |
| O=S(=O)(Nc1cc(Sc2ncn[nH]2)c(O)c2ccccc12)c1ccc(F)cc1 | 0% |
